# Reference: PubChem BioAssay (NCI)
# This is part of a sample that, as a whole, favours compounds with a hit. Of some 79,000 tested, about 15% had one in any assay. A number with no mark means an inactive call. The source made the active and inactive calls. Rule as the data show it: active = growth inhibition above about 70%; inactive = the rest.
# Legend:
# [1] = NCI Yeast Anticancer Drug Screen. Data for the rad52 strain (AID 147);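 also: 0% = growth of vehicle-treated control cultures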; details: S. cerevisiae rad52 mutant growth inhibition, stronger effect = higher value
# In short: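 Inhibition of yeast growth, referenced to vehicle controls, was the measured output for a strain with defective DNA damage repair.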
# [2] = NCI Yeast Anticancer Drug Screen. Data for the wt1 strain (AID 149);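 also: 0% = growth of vehicle-treated wt1 cultures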; details: S. cerevisiae wt1 strain (SPY 50644) growth inhibition, stronger effect = higher value
# In short: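 Vehicle-normalised growth inhibition; strain wt1; compound exposure.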
# [3] = NCI Yeast Anticancer Drug Screen. Data for the rad50EPP+ strain (AID 151);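 also: 0% = growth of vehicle-treated control cultures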; details: S. cerevisiae rad50 mutant strain, stronger effect = higher value
# In short: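 Genetically defined yeast (rad50EPP+, DNA damage repair alteration) is grown with compound, and inhibition of growth is expressed relative to vehicle-treated controls.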
# [4] = NCI Yeast Anticancer Drug Screen. Data for the mgt1 strain (AID 153); details: S. cerevisiae mgt1 mutant growth inhibition, stronger effect = higher value
# In short: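 In the mgt1 strain, test compounds were added and growth inhibition was determined relative to vehicle-treated controls.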
# [5] = NCI Yeast Anticancer Drug Screen. Data for the rad50 strain (AID 155);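 also: 0% = growth of vehicle-only cultures of the same strain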; details: S. cerevisiae rad50 strain growth inhibition, stronger effect = higher value
# In short: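 A DNA repair-deficient yeast mutant serves as the test organism; compound-induced growth inhibition is calculated against vehicle-treated cells.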
# [6] = NCI Yeast Anticancer Drug Screen. Data for the mec2-1 strain (AID 157); details: S. cerevisiae mec2-1 strain, stronger effect = higher value
# In short: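 Each compound was tested on mec2-1 yeast, a strain altered in DNA damage repair or cell cycle control. Growth inhibition is reported relative to vehicle.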
# [7] = NCI Yeast Anticancer Drug Screen. Data for the rad14 strain (AID 159);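 also: 0% = growth of vehicle-treated control cultures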; details: S. cerevisiae rad14 strain growth inhibition, stronger effect = higher value
# In short: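 Vehicle-treated cultures served as the baseline for growth inhibition of a DNA repair-mutant yeast strain exposed to each compound.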
# [8] = NCI Yeast Anticancer Drug Screen. Data for the sgs1 mgt1 strain (AID 161);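 also: 0% = growth of cultures given vehicle only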; details: S. cerevisiae sgs1 mgt1 strain, stronger effect = higher value
# In short: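 Genetically altered yeast, compound exposure, growth inhibition relative to vehicle.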
# [9] = NCI Yeast Anticancer Drug Screen. Data for the CLN2oe strain (AID 163);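 also: 0% = growth of vehicle-only control cultures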; details: S. cerevisiae CLN2oe strain, stronger effect = higher value
# In short: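 First, the altered yeast strain was treated with each compound; second, its growth was measured; finally, inhibition was derived by comparison with vehicle controls.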
# [10] = NCI Yeast Anticancer Drug Screen. Data for the cln2 rad14 strain (AID 165);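 also: 0% = growth equal to vehicle treated cultures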; details: S. cerevisiae cln2 rad14 strain, stronger effect = higher value
# In short: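 Test compounds were added to cln2 rad14 yeast cultures; inhibition of growth was then determined by comparison with vehicle treatment.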
# [11] = NCI Yeast Anticancer Drug Screen. Data for the bub3 strain (AID 167); details: S. cerevisiae bub3 mutant strain, stronger effect = higher value
# In short: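 Inhibition values come from growth of compound-treated mutant yeast normalised to vehicle-treated controls.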
# [12] = NCI Yeast Anticancer Drug Screen. Data for the wt2 strain (AID 169);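 also: 0% = growth of vehicle-treated yeast cultures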; details: S. cerevisiae wt2 strain growth inhibition, stronger effect = higher value
# In short: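 The panel's yeast strains carry defined changes in DNA repair or cell cycle genes. Each strain is grown with compound, and growth loss is scored relative to vehicle.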
# [13] = NCI Yeast Anticancer Drug Screen. Data for the mlh1 strain (AID 171);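 also: 0% = growth of vehicle-treated control cultures of the same strain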; details: S. cerevisiae mlh1 strain growth inhibition, stronger effect = higher value
# In short: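 Inhibition values reflect reduced yeast growth in the presence of compound, referenced to vehicle controls, using a strain chosen for its alteration in DNA repair or cell cycle control.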
# [14] = NCI Yeast Anticancer Drug Screen. Data for the sgs1 strain (AID 173);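 also: 0% = growth of vehicle-only control cultures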; details: S. cerevisiae sgs1 mutant, stronger effect = higher value
# In short: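 Vehicle-treated cultures served as reference for growth inhibition of a yeast strain altered in DNA damage repair or cell cycle control after compound exposure.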
# [15] = NCI Yeast Anticancer Drug Screen. Data for the mlh1 rad18 strain (AID 175); details: S. cerevisiae mlh1 rad18 strain growth inhibition, stronger effect = higher value
# In short: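 Inhibition values reflect reduced growth of mutant yeast versus vehicle-treated controls following compound exposure; the mutations affect DNA damage repair.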
# [16] = NCI Yeast Anticancer Drug Screen. Data for the rad18 strain (AID 177); details: S. cerevisiae rad18 mutant growth inhibition, stronger effect = higher value
# In short: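 Steps: expose repair-mutant yeast to compound; measure growth; express as inhibition relative to vehicle control.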
# [17] = at 5.0 µM (retest, dose inferred, filed as 0.5)
# [18] = at 50.0 µM (retest, dose inferred, filed as 5.0)
smiles,measurement,setting,value
OC1CCCc2c1cc1ccc3cccc4ccc2c1c34 (stereo unspecified),growth inhibition,[1]; at 1.2 µM,-7%
same,growth inhibition,[1]; at 3.7 µM,-2%
same,growth inhibition,[1]; at 11.0 µM,98% (active)
same,growth inhibition,[1]; at 33.0 µM,96% (active)
same,growth inhibition,[1]; at 100.0 µM,91% (active)
same,growth inhibition,[2]; at 1.2 µM,-2%
same,growth inhibition,[2]; at 3.7 µM,-10%
same,growth inhibition,[2]; at 11.0 µM,99% (active)
same,growth inhibition,[2]; at 33.0 µM,98% (active)
same,growth inhibition,[2]; at 100.0 µM,92% (active)
same,growth inhibition,[3]; at 1.2 µM,0%
same,growth inhibition,[3]; at 3.7 µM,37%
same,growth inhibition,[3]; at 11.0 µM,46%
same,growth inhibition,[3]; at 33.0 µM,57%
same,growth inhibition,[3]; at 100.0 µM,62%
same,growth inhibition,[4]; at 1.2 µM,-4%
same,growth inhibition,[4]; at 3.7 µM,-8%
same,growth inhibition,[4]; at 11.0 µM,99% (active)
same,growth inhibition,[4]; at 33.0 µM,98% (active)
same,growth inhibition,[4]; at 100.0 µM,90% (active)
same,growth inhibition,[5]; at 1.2 µM,-17%
same,growth inhibition,[5]; at 3.7 µM,-14%
same,growth inhibition,[5]; [17],30%
same,growth inhibition,[5]; at 11.0 µM,98% (active)
same,growth inhibition,[5]; at 33.0 µM,95% (active)
same,growth inhibition,[5]; [18],92% (active)
same,growth inhibition,[5]; at 50.0 µM,95.6% (active)
same,growth inhibition,[5]; at 100.0 µM,88% (active)
same,growth inhibition,[6]; at 1.2 µM,-5%
same,growth inhibition,[6]; at 3.7 µM,-5%
same,growth inhibition,[6]; [17],12%
same,growth inhibition,[6]; at 11.0 µM,99% (active)
same,growth inhibition,[6]; at 33.0 µM,96% (active)
same,growth inhibition,[6]; [18],93% (active)
same,growth inhibition,[6]; at 50.0 µM,94.1% (active)
same,growth inhibition,[6]; at 100.0 µM,88% (active)
same,growth inhibition,[7]; at 1.2 µM,0%
same,growth inhibition,[7]; at 3.7 µM,13%
same,growth inhibition,[7]; at 11.0 µM,99% (active)
same,growth inhibition,[7]; at 33.0 µM,97% (active)
same,growth inhibition,[7]; at 100.0 µM,91% (active)
same,growth inhibition,[8]; [17],29%
same,growth inhibition,[8]; [18],94% (active)
same,growth inhibition,[8]; at 50.0 µM,97.4% (active)
same,growth inhibition,[9]; at 1.2 µM,-9%
same,growth inhibition,[9]; at 3.7 µM,-14%
same,growth inhibition,[9]; at 11.0 µM,99% (active)
same,growth inhibition,[9]; at 33.0 µM,97% (active)
same,growth inhibition,[9]; at 100.0 µM,91% (active)
same,growth inhibition,[10]; [17],-4%
same,growth inhibition,[10]; [18],94% (active)
same,growth inhibition,[10]; at 50.0 µM,94% (active)
same,growth inhibition,[11]; at 1.2 µM,-11%
same,growth inhibition,[11]; at 3.7 µM,-3%
same,growth inhibition,[11]; [17],4%
same,growth inhibition,[11]; at 11.0 µM,98% (active)
same,growth inhibition,[11]; at 33.0 µM,97% (active)
same,growth inhibition,[11]; [18],92% (active)
same,growth inhibition,[11]; at 50.0 µM,95.5% (active)
same,growth inhibition,[11]; at 100.0 µM,89% (active)
same,growth inhibition,[12]; at 1.2 µM,-1%
same,growth inhibition,[12]; at 3.7 µM,10%
same,growth inhibition,[12]; at 11.0 µM,100% (active)
same,growth inhibition,[12]; at 33.0 µM,98% (active)
same,growth inhibition,[12]; at 100.0 µM,94% (active)
same,growth inhibition,[13]; at 1.2 µM,-16%
same,growth inhibition,[13]; at 3.7 µM,-10%
same,growth inhibition,[13]; at 11.0 µM,98% (active)
same,growth inhibition,[13]; at 33.0 µM,97% (active)
same,growth inhibition,[13]; at 100.0 µM,90% (active)
same,growth inhibition,[14]; at 1.2 µM,-8%
same,growth inhibition,[14]; at 3.7 µM,-3%
same,growth inhibition,[14]; at 11.0 µM,99% (active)
same,growth inhibition,[14]; at 33.0 µM,97% (active)
same,growth inhibition,[14]; at 100.0 µM,90% (active)
same,growth inhibition,[15]; [17],52%
same,growth inhibition,[15]; [18],93% (active)
same,growth inhibition,[15]; at 50.0 µM,94.8% (active)
same,growth inhibition,[16]; at 1.2 µM,-11%
same,growth inhibition,[16]; at 3.7 µM,-3%
same,growth inhibition,[16]; at 11.0 µM,99% (active)
same,growth inhibition,[16]; at 33.0 µM,98% (active)
same,growth inhibition,[16]; at 100.0 µM,92% (active)
Cc1nc(-c2ccccc2)c(-c2ccccc2)s1,growth inhibition,[1]; at 1.2 µM,23%
same,growth inhibition,[1]; at 3.7 µM,0%
same,growth inhibition,[1]; at 11.0 µM,17%
same,growth inhibition,[1]; at 33.0 µM,68%
same,growth inhibition,[1]; at 100.0 µM,98% (active)
same,growth inhibition,[2]; at 1.2 µM,-12%
same,growth inhibition,[2]; at 3.7 µM,9%
same,growth inhibition,[2]; at 11.0 µM,9%
same,growth inhibition,[2]; at 33.0 µM,59%
same,growth inhibition,[2]; at 100.0 µM,98% (active)
same,growth inhibition,[3]; at 1.2 µM,-24%
same,growth inhibition,[3]; at 3.7 µM,4%
same,growth inhibition,[3]; at 11.0 µM,29%
same,growth inhibition,[3]; at 33.0 µM,50%
same,growth inhibition,[3]; at 100.0 µM,65%
same,growth inhibition,[4]; at 1.2 µM,24%
same,growth inhibition,[4]; at 3.7 µM,8%
same,growth inhibition,[4]; at 11.0 µM,44%
same,growth inhibition,[4]; at 33.0 µM,95% (active)
same,growth inhibition,[4]; at 100.0 µM,99% (active)
same,growth inhibition,[5]; at 1.2 µM,-29%
same,growth inhibition,[5]; at 3.7 µM,-24%
same,growth inhibition,[5]; [17],98% (active)
same,growth inhibition,[5]; at 11.0 µM,-19%
same,growth inhibition,[5]; at 33.0 µM,77% (active)
same,growth inhibition,[5]; [18],100% (active)
same,growth inhibition,[5]; at 50.0 µM,84.4% (active)
same,growth inhibition,[5]; at 100.0 µM,97% (active)
same,growth inhibition,[6]; at 1.2 µM,3%
same,growth inhibition,[6]; at 3.7 µM,26%
same,growth inhibition,[6]; [17],96% (active)
same,growth inhibition,[6]; at 11.0 µM,24%
same,growth inhibition,[6]; at 33.0 µM,67%
same,growth inhibition,[6]; [18],100% (active)
same,growth inhibition,[6]; at 50.0 µM,84.5% (active)
same,growth inhibition,[6]; at 100.0 µM,97% (active)
same,growth inhibition,[7]; at 1.2 µM,9%
same,growth inhibition,[7]; at 3.7 µM,10%
same,growth inhibition,[7]; at 11.0 µM,7%
same,growth inhibition,[7]; at 33.0 µM,84% (active)
same,growth inhibition,[7]; at 100.0 µM,97% (active)
same,growth inhibition,[8]; [17],-6%
same,growth inhibition,[8]; [18],100% (active)
same,growth inhibition,[8]; at 50.0 µM,88.4% (active)
same,growth inhibition,[9]; at 1.2 µM,-2%
same,growth inhibition,[9]; at 3.7 µM,-17%
same,growth inhibition,[9]; at 11.0 µM,1%
same,growth inhibition,[9]; at 33.0 µM,39%
same,growth inhibition,[9]; at 100.0 µM,96% (active)
same,growth inhibition,[10]; [17],71% (active)
same,growth inhibition,[10]; [18],101% (active)
same,growth inhibition,[10]; at 50.0 µM,66.1%
same,growth inhibition,[11]; at 1.2 µM,6%
same,growth inhibition,[11]; at 3.7 µM,2%
same,growth inhibition,[11]; [17],8%
same,growth inhibition,[11]; at 11.0 µM,22%
same,growth inhibition,[11]; at 33.0 µM,78% (active)
same,growth inhibition,[11]; [18],101% (active)
same,growth inhibition,[11]; at 50.0 µM,84.5% (active)
same,growth inhibition,[11]; at 100.0 µM,98% (active)
same,growth inhibition,[12]; at 1.2 µM,-38%
same,growth inhibition,[12]; at 3.7 µM,-16%
same,growth inhibition,[12]; at 11.0 µM,-20%
same,growth inhibition,[12]; at 33.0 µM,81% (active)
same,growth inhibition,[12]; at 100.0 µM,97% (active)
same,growth inhibition,[13]; at 1.2 µM,29%
same,growth inhibition,[13]; at 3.7 µM,16%
same,growth inhibition,[13]; at 11.0 µM,41%
same,growth inhibition,[13]; at 33.0 µM,87% (active)
same,growth inhibition,[13]; at 100.0 µM,97% (active)
same,growth inhibition,[14]; at 1.2 µM,-11%
same,growth inhibition,[14]; at 3.7 µM,-1%
same,growth inhibition,[14]; at 11.0 µM,6%
same,growth inhibition,[14]; at 33.0 µM,86% (active)
same,growth inhibition,[14]; at 100.0 µM,98% (active)
same,growth inhibition,[15]; [17],100% (active)
same,growth inhibition,[15]; [18],100% (active)
same,growth inhibition,[15]; at 50.0 µM,86.5% (active)
same,growth inhibition,[16]; at 1.2 µM,-10%
same,growth inhibition,[16]; at 3.7 µM,8%
same,growth inhibition,[16]; at 11.0 µM,6%
same,growth inhibition,[16]; at 33.0 µM,67%
same,growth inhibition,[16]; at 100.0 µM,94% (active)
